Unmarked numbers belong to inactive results. Inconclusive results are not listed. Calls of active or inactive are those of the source. Unless noted, the call rests on the fitted dose curve; in most records, active means well fitted curve in the direction sought with a large enough effect in the repeat runs; inconclusive means weak or mixed curves; inactive means no such curve, though single readings can be large; an effect the other way counts as inactive or inconclusive.

Test [1] addresses Thyrotropin-releasing hormone receptor (Homo sapiens) (UniProt P34981). Put plainly: qHTS assay to identify small molecule agonists of the thyrotropin-releasing hormone receptor (TRHR) signaling pathway (AID 1346891; calls by dose curve; further: series mostly up to about 58 µM). Put shortly: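 Screening of agonists relied on calcium signalling in HEK293 cells expressing human TRHR: dye loading 2 h at 37 °C preceded compound addition and a 3-min fluorescence time course.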
A general note: qHTS replaces the single test concentration by a dilution series.

The nature of test [2]: Human pregnane X receptor (PXR) small molecule agonists, qHTS cell viability counter screen (AID 1346977). Further: nearly all actives have a fitted effect of over 50% in size. In short, it runs like this:
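Tox21 qHTS format; PXR-Luc HepG2, 2,000/well, charcoal-stripped FBS 5%. Cpd exposure 24hr. Read: CellTiter-Fluor fluorescence, multiplexed with luciferase.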

Test [3] in a line: Caspase-3/7 induction in HepG2 cells by small molecules, qHTS assay (AID 1346978). Further: nearly all actives have a fitted effect of over 15% in size. In short, it runs like this:
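Caspase-3/7 induction was measured by Caspase-Glo 3/7 luminescence (30 min, room temperature) after a 17 hr compound exposure of wild-type HepG2 cells seeded at 2,000 per well and pre-incubated 5 hr.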

Test [4] can be described thus: Caspase-3/7 induction in CHO-K1 cells by small molecules, qHTS cell viability counter screen (AID 1346979). Further: nearly all actives have a fitted effect of over 35% in size. Put shortly:
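CellTiter-Fluor viability check, qHTS format: wild-type CHO-K1, 16hr compound treatment, 1hr reagent incubation, fluorescence read.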

Test [5] in a line: Caspase-3/7 induction in CHO-K1 cells by small molecules, qHTS assay (AID 1346980). Further: nearly all actives have a fitted effect of over 15% in size. In short, it runs like this: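 Luminescent Caspase-Glo 3/7 read (30min, room temperature) quantified apoptosis induction. Cells were wild-type CHO-K1, treated with compound for 17hr at 37 C and 5% CO2.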
Test [6] in a line: Caspase-3/7 induction in HepG2 cells by small molecules, qHTS cell viability counter screen (AID 1346981). Further: series mostly up to about 92 µM; nearly all actives have a fitted effect of over 30% in size. Put shortly:
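In this quantitative HTS counter screen, compounds delivered in DMSO were left on unmodified HepG2 cells for 16 hr at 37 C. Viability was then determined fluorometrically with CellTiter-Fluor, in parallel with caspase-3/7 induction in the same wells.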

Test [7] deals with Nuclear receptor subfamily 1 group I member 2 (Homo sapiens) (UniProt O75469). Put plainly: Human pregnane X receptor (PXR) small molecule agonists, qHTS assay (AID 1346982). Further: nearly all actives have a fitted effect of over 35% in size. Put shortly: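 Reporter HepG2 cells expressing PXR-Luc are cultured in charcoal-stripped FBS (5%), treated with compounds for 24 hr at 37 C, and assayed by ONE-Glo luminescence after 30 min at room temperature.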
Chain of Nuclear receptor subfamily 1 group I member 2 (Homo sapiens) (O75469 whole entry, looked up): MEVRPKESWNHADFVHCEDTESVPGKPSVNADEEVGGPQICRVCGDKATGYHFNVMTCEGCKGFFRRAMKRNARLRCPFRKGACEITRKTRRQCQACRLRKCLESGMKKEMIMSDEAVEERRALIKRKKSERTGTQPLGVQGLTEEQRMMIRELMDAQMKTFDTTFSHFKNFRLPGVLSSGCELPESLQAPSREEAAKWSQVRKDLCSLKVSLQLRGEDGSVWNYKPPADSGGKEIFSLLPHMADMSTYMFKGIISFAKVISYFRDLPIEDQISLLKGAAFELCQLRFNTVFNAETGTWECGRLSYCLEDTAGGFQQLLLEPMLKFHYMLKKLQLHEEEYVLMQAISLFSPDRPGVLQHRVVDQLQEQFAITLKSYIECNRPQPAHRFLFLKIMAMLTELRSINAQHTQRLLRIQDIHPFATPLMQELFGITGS

Test [8] deals with Nuclear receptor subfamily 1 group I member 2 (Rattus norvegicus) (UniProt Q9R1A7). The experiment in a line: Rat pregnane X receptor (rPXR) activation by small molecules, qHTS assay (AID 1346983). Further: nearly all actives have a fitted effect of over 20% in size. Conditions: rPXR luciferase reporter cells, One-Glo luminescence, 24 h; max activation: active compounds read high. Put shortly: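 Luminescent readout (One-Glo luciferase, 30 min room temperature) followed 24 hr compound treatment at 37 C of rPXR cells plated 2,000 per well and preincubated 5hr; qHTS format with compounds delivered in DMSO.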
Chain of Nuclear receptor subfamily 1 group I member 2 (Rattus norvegicus) (Q9R1A7 whole entry, looked up): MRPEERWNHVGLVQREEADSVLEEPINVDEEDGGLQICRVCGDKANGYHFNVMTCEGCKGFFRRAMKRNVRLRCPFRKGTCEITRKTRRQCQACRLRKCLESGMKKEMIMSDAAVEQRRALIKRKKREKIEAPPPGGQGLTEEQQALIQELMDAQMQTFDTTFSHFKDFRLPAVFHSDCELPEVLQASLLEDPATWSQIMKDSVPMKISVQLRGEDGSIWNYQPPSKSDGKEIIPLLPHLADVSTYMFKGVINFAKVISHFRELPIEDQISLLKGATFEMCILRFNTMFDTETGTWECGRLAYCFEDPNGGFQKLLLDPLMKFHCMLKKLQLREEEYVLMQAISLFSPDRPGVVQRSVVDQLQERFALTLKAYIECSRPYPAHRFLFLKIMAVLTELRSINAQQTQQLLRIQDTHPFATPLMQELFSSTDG

Test [9] concerns the target Nuclear receptor subfamily 1 group I member 2 (Homo sapiens) (UniProt O75469). The experiment in a line: CYP3A4 induction through human pregnane X receptor (PXR) by small molecules, qHTS assay (AID 1346984). Further: nearly all actives have a fitted effect of over 40% in size. In short, it runs like this:
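Induction measured in HepG2-based DPX-2 cells co-expressing human PXR and a CYP3A4 promoter-driven luciferase. After a 24-hour compound exposure, cells received CYP3A4 luciferin substrate at 3uM final for 3 hours, and light output was then recorded.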

The target is the same in test [10]. Put plainly: Human pregnane X receptor (PXR) activation by small molecules, qHTS assay (AID 1346985). Further: nearly all actives have a fitted effect of over 40% in size. In short, it runs like this:
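DPX-2 cells (HepG2 co-transfected with a PXR response element and a CYP3A4-promoter luciferase construct) were seeded at 2,000 per well, rested 5 hr at 37C, then exposed to DMSO-dissolved compounds for 24 hr. Activation was read as luciferase luminescence.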

The target of test [11] is Cytochrome P450 2D6 (Homo sapiens) (UniProt P10635). Put plainly: Cytochrome P450 Family 2 Subfamily D Member 6 (CYP2D6) small molecule antagonists: luciferase reporter qHTS assay (AID 1671196). Further: nearly all actives have a fitted effect of over 50% in size. Further: potency means the concentration at half of the fitted maximal effect. In short, it runs like this:
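Test chemicals meet CYP2D6 plus proluciferin substrate (10 min, RT); NADPH regenerating solution then drives turnover for 1 h. Detection reagent halts the reaction; luminescence measured after 20 min.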

The target of test [12] is Cytochrome P450 1A2 (Homo sapiens) (UniProt P05177). Put plainly: Cytochrome P450 Family 1 Subfamily A Member 2 (CYP1A2) small molecule antagonists: luciferase reporter qHTS assay (AID 1671199). Further: nearly all actives have a fitted effect of over 50% in size. Further: potency means the concentration at half of the fitted maximal effect. In short, it runs like this:
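Steps: enzyme-substrate mix dispensed; test compounds and furafylline control pinned in; 10 min room temperature; NADPH regeneration solution added, 1 h; reaction stopped with luciferin detection reagent; luminescence read after 20 min.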
A general note: Reporter assays use an easily measured gene product as a stand-in for the process of interest.

Test [13] deals with Voltage-gated inwardly rectifying potassium channel KCNH2 (Homo sapiens) (UniProt Q12809). Put plainly: Human Ether-a-go-go-Related Gene (hERG) channel small molecule antagonists: fluorescence cell-based qHTS assay (AID 1671200).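 Further: hERG-expressing U2OS cells given a thallium stimulus after FluxOR II dye loading; series mostly up to about 77 µM; nearly all actives have a fitted effect of over 50% in size.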 Put shortly: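 Kinetic two-minute fluorescence traces, sampled at 1 s, were collected following thallium stimulus of U2OS cells (1000 per well) that had been cultured overnight at 37 C and loaded with FluxOR II.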
Chain of Voltage-gated inwardly rectifying potassium channel KCNH2 (Homo sapiens) (Q12809 whole entry, looked up): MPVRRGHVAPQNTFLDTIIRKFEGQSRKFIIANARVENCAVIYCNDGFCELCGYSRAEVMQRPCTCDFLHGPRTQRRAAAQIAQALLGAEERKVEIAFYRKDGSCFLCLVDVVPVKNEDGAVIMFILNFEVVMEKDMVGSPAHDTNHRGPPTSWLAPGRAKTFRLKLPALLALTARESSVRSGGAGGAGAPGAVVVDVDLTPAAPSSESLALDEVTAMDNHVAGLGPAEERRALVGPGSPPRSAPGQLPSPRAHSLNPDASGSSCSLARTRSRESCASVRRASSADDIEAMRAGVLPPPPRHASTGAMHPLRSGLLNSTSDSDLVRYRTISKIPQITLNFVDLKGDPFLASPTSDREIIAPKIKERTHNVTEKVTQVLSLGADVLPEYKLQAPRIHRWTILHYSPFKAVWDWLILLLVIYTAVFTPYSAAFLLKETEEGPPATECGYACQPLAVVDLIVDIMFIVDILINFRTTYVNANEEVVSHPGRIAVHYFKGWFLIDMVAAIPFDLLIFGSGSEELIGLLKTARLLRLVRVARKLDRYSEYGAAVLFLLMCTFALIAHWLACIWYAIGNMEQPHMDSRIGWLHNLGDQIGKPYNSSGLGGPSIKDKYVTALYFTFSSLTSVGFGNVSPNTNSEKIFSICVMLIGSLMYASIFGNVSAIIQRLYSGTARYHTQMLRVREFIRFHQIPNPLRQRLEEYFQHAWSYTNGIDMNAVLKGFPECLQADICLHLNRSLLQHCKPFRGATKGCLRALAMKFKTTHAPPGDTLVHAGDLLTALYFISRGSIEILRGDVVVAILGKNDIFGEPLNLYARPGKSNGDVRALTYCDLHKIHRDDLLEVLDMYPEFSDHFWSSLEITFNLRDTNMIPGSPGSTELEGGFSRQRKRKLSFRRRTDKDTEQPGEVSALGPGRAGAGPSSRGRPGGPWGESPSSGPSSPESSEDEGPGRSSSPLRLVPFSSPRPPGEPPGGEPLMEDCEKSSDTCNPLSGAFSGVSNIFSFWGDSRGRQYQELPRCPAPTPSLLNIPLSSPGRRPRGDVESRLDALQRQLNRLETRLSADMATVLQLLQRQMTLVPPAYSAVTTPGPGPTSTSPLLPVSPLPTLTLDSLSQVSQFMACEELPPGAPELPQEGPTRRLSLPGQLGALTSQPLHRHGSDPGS
On the technique in general: hERG is a cardiac potassium channel; its block is linked to QT prolongation.

Test [14] concerns the target Cytochrome P450 2C19 (Homo sapiens) (UniProt P33261). Put plainly: Cytochrome P450 Family 2 Subfamily C Member 19 (CYP2C19) small molecule antagonists: luciferase reporter qHTS assay (AID 1671197). Further: nearly all actives have a fitted effect of over 65% in size. Further: potency means the concentration at half of the fitted maximal effect. Put shortly: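 Light output is proportional to CYP2C19 activity: proluciferin substrate is converted to luciferin, then detected by a luciferin detection reagent that also stops the 1 h, 37C NADPH-driven reaction. Ketoconazole serves as positive control.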

The target in test [15] is Cytochrome P450 2C9 (Homo sapiens) (UniProt P11712). Put plainly: Cytochrome P450 Family 2 Subfamily C Member 9 (CYP2C9) small molecule antagonists: luciferase reporter qHTS assay (AID 1671198). Further: nearly all actives have a fitted effect of over 50% in size. Further: potency means the concentration at half of the fitted maximal effect. Put shortly:
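Enzyme-substrate mix preincubated with compound 10 min at room temperature; reaction started with NADPH regeneration solution, 1 h 37C. Luminescent luciferin product read after 20 min detection reagent.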

For test [16], the target named is Cytochrome P450 3A4 (Homo sapiens) (UniProt P08684). The experiment in a line: Cytochrome P450 Family 3 Subfamily A Member 4 (CYP3A4) small molecule antagonists: luciferase reporter qHTS assay (AID 1671201). Further: nearly all actives have a fitted effect of over 50% in size. Further: potency means the concentration at half of the fitted maximal effect. In short, it runs like this:
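Proluciferin-to-luciferin conversion by CYP3A4, NADPH-regenerated, 1 h RT; luminescence read as RLU. Ketoconazole as control.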
On the % scale 0 is the no-effect control and ±100 the full control effect.

Chain of Cytochrome P450 2D6 (Homo sapiens) (P10635 whole entry, looked up): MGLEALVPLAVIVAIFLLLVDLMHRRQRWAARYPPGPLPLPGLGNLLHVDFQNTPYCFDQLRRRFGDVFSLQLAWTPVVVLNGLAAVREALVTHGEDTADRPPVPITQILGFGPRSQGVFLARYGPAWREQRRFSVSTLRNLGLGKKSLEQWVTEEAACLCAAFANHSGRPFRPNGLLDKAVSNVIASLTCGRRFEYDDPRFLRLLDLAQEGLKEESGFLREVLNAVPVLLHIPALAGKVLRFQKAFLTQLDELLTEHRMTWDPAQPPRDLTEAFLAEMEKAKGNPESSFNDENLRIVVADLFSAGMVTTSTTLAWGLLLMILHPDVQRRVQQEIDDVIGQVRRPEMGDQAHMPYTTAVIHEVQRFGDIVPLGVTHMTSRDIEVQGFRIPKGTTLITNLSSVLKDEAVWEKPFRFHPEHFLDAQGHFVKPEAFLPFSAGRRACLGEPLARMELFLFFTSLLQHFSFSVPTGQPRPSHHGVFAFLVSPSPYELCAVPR
Chain of Cytochrome P450 2C9 (Homo sapiens) (P11712 whole entry, looked up): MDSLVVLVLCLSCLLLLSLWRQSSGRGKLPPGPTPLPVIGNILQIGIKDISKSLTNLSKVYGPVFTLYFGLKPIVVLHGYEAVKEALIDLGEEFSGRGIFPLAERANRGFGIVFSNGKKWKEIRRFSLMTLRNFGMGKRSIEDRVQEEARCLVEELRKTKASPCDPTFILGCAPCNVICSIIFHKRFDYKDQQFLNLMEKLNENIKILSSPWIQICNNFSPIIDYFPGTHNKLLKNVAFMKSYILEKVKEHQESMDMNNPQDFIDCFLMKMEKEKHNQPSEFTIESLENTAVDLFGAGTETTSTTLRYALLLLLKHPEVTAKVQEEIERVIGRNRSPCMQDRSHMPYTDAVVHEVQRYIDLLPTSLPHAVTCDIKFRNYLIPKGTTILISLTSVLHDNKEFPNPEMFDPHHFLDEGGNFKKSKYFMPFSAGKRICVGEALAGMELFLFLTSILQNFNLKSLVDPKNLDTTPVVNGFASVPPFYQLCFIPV
Chain of Cytochrome P450 3A4 (Homo sapiens) (P08684 whole entry, looked up): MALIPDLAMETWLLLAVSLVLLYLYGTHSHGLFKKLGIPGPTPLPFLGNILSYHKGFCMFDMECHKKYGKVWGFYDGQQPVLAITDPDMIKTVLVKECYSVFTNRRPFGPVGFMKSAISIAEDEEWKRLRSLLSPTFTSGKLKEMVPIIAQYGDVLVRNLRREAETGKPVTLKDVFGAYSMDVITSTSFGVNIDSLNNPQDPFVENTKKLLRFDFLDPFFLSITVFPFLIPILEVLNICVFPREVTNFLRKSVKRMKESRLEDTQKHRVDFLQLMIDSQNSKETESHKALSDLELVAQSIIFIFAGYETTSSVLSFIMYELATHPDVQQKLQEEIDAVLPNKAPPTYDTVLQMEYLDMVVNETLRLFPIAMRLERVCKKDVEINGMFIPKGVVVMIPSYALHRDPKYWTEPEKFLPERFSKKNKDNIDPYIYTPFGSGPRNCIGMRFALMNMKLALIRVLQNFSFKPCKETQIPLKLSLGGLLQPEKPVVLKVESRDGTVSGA
Chain of Thyrotropin-releasing hormone receptor (Homo sapiens) (P34981 whole entry, looked up): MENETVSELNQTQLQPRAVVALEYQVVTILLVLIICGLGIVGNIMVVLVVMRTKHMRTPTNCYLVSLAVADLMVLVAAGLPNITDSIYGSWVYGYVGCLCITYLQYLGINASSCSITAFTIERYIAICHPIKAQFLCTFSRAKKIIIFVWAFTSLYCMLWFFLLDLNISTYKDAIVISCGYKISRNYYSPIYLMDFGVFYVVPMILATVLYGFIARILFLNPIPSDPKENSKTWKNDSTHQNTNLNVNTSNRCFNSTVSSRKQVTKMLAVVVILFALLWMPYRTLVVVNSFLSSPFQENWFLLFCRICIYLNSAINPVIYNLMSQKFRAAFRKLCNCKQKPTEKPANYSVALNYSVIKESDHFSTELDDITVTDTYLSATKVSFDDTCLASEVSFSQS
Chain of Cytochrome P450 1A2 (Homo sapiens) (P05177 whole entry, looked up): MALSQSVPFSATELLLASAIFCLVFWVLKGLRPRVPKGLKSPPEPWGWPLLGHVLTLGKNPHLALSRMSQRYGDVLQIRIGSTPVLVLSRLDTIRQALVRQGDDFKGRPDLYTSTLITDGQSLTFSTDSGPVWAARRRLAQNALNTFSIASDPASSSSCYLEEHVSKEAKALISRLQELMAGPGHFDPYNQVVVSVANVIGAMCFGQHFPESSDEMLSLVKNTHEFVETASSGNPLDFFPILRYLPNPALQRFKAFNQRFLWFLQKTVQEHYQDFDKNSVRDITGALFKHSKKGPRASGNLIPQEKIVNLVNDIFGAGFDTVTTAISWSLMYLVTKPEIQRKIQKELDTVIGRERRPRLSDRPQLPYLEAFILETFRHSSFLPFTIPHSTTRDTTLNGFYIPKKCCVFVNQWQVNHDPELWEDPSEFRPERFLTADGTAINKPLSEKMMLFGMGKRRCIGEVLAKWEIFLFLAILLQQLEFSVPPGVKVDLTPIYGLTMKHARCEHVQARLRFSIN
Chain of Cytochrome P450 2C19 (Homo sapiens) (P33261 whole entry, looked up): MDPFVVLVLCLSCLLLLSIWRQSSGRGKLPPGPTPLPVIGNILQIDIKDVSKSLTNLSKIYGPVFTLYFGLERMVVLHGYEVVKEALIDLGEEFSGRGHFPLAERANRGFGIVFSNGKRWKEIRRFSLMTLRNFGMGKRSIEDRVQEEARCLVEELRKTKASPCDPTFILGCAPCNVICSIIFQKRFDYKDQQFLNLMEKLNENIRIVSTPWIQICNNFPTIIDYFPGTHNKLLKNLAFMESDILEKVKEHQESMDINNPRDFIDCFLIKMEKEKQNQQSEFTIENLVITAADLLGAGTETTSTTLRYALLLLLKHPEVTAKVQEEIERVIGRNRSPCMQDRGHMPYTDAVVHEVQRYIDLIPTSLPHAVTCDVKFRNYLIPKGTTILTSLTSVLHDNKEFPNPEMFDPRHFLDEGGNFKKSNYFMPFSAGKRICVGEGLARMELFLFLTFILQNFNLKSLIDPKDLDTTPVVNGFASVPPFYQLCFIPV

For `O=C(Nc1ccc(C(=O)O)c(O)c1)c1ccccc1`, the call in [1] and in test [5] was inactive. In addition, the Potency result in test [2], in test [3], in [4], in [6], in test [7] and in test [9] was “inactive” in each case. The Potency entry in [10], in test [12] and in test [13] was “inactive” each time. For the same molecule, in [8], the max activation was -2.23%. For the same molecule, in test [11], the Potency is 15.5 µM (active).

Consider `O=C1CC[C@@H](C(=O)O)N1`, for which the result in [1] and in test [5] was inactive. Moreover, the Potency entry in test [2], in [3], in test [4], in [6], in test [7] and in test [9] was “inactive” throughout. The Potency result in [10], in test [14], in [15] and in [12] was “inactive” each time. Besides, in [8], the max activation was -5.25%.

On to `CCOC(=O)c1c(N)sc2c1CCN(Cc1ccccc1)C2`, for which the molecule was classed as inactive in [1] and in test [5]. The Potency entry in [2], in test [3], in test [4], in test [6], in test [7] and in [9] was “inactive” throughout. Further, in test [10], the Potency entry is “inactive”. Besides, the max activation in test [8] was -1.17%. Further, the Potency in test [11] is 0.0219 µM (active); in test [14] it was 0.871 µM (active); in test [15] it was 3.47 µM (active); in [12], 15.5 µM (active).

Consider `CC(C)(C(=O)c1cccnc1)c1cccnc1`, for which the result in test [1] and in test [5] was inactive. Besides, the Potency entry in test [2], in test [3], in [4], in test [6], in test [7] and in test [9] was “inactive” throughout. Also, the Potency entry in [10], in test [14], in test [15], in [12] and in test [13] was “inactive” each time. Besides, the max activation in test [8] was -1.51%. The Potency in test [16] is 0.389 µM (active).

Take `CNc1c2c(nn1C)CCCC2`: the outcome in test [1] and in [5] was inactive. In addition, the Potency entry in test [2], in [3], in test [4], in test [6], in [7] and in test [9] was “inactive” each time. Further, the Potency entry in test [10], in [11], in test [14], in test [15], in test [12] and in [16] was “inactive” in each case. For the same molecule, the max activation in [8] is -2.75%.

As to `COc1ccc(C2C(=O)c3ccccc3C2=O)cc1`, the result in test [1] and in [5] was inactive. Moreover, the Potency result in test [2], in test [3], in [4], in test [6], in test [7] and in test [9] was “inactive” each time. For the same molecule, the Potency entry in test [11], in test [12] and in test [13] was “inactive” throughout. For the same molecule, the max activation in [8] is 8.42%. Also, the Potency in test [14] is 8.71 µM (active).

Take `CCCCCCCCCCCCCCCC(=O)OCC`: the result in test [1] and in test [5] was inactive. For the same molecule, the Potency result in test [2], in test [3], in [4], in test [6], in [7] and in test [11] was “inactive” in each case. Besides, the Potency result in [14], in [15], in test [12], in [13] and in [16] was “inactive” in each case.

In the case of `CC(C)CC(O)CC(C)C`, the molecule was classed as inactive in test [1] and in test [5]. Also, the Potency result in test [2], in test [3], in test [4], in [6], in test [7] and in test [11] was “inactive” in each case. In addition, the Potency result in test [14], in test [15], in test [12], in [13] and in test [16] was “inactive” each time.

The record behind these values is PubChem BioAssay (Tox21).
